Where “and” joins values, the source holds several entries; their conditions need not be identical. Equal values may be shown once. About 83,000 compounds went through this panel and 20% of them were active in at least one assay; those are over-represented in the sample as a whole.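 96-well plates, one dose, 48 hours. Percent growth reported; active if below 10.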 Unmarked numbers belong to inactive results. Calls of active or inactive are those of the source.
Each molecule was assayed on ACHN renal (assay: NCI-60 one-dose screen, 48 h (100 = growth as untreated, 0 = no growth, -100 = all killed)). Conditions: 10 µM unless noted.
CCCO/N=C/c1ccccn1 was tested, and the growth was 104% and 100%.
For CN(C)CCN1C(=O)c2c(c3c4ccccc4n4c3c3c2c2ccccc2n3C2CC(O)C(O)C4(C)O2)C1=O (stereo unspecified), the growth was -12.6% (active).
For CCOC(=O)c1c(-c2ccc(C)cc2)c(C#N)c(=O)n(-c2cccc(C(F)(F)F)c2)c1N, the growth was 96.7%.
CN(C)CCCn1c2c(c3ccc(N4CCNCC4)cc3c1=O)C(=O)c1ccccc1-2 was tested, and the growth was -10.5% (active).
With CCOc1ccccc1NC(=O)c1cc2ccccc2cc1O the growth was 29.3%.

Each molecule was assayed on CAKI-1 renal in the same assay as above. Conditions: 10 µM unless noted.
For COc1ccc(C(=O)c2ccc(OC)c(OC)c2OC)cc1, the growth was 14.4% and 21%.
For O=C1/C(=C/c2ccccc2)CN(C(=O)C(Cl)Cl)C/C1=C\c1ccccc1, the growth was 4.64% (active).
For C=C(C)[C@@H]1CC[C@]2(C(=O)O)CC[C@]3(C)[C@H](CC[C@@H]4[C@@]5(C)CCC(N)C(C)(C)[C@@H]5CC[C@]43C)[C@@H]12 (stereo partly specified), the growth was 48.6%.
N#C/C(=C\c1ccc(Br)cc1)n1nnc2c(F)cccc21 was tested, and the growth was -4.93% (active).
COC1=CC(=O)C(OC)=C(O)C1=O showed a growth of 93.9%.
CC(C)(C)c1cc(NC(=O)Nc2ccc(-c3cn4c(n3)sc3cc(OCCN5CCOCC5)ccc34)cc2)no1 was tested, and the growth was 30.4% and 13.4%.
COc1cccc(C2C(C#N)=C(N)Oc3cc(OCCCCCC[P+](c4ccccc4)(c4ccccc4)c4ccccc4)ccc32)c1 (stereo unspecified) was tested, and the growth was -8.91% (active).
For COc1ccc(-c2ccccc2)cc1-c1c(Nc2cc(Cl)cc(Cl)c2O)c(=O)c1=O, the growth was -12.6% (active).
Cc1ccc(S(=O)(=O)Nc2cc(Sc3ccccc3)c(O)c3ccccc23)cc1 was tested, and the growth was 73.1%.
COC(=O)c1[nH]nc(OC)c1C1(C(C#N)c2nc3ccccc3s2)CCCc2ccccc21 (stereo unspecified) gave a growth of 94.5%.
COc1ccc(-c2cc(-c3cccc(Cl)c3)c(C#N)c(=O)[nH]2)c(OC)c1 showed a growth of 90.9%.
Cc1nc(-n2[nH]c(=O)ccc2=O)sc1N=Nc1ccccc1 was tested, and the growth was 91.5%.
In the case of COc1ccc(-c2csc(NC(=O)CN3CCN(CCO)CC3)n2)cc1NS(=O)(=O)c1cccc2c(N(C)C)cccc12, the growth is reported as 75.6%.
Molecule COc1ccc(-c2[nH]c3ccccc3c2-c2ccc(OC)cc2)cc1 has a growth of 63.2%.
In the case of COc1ccc(/C=N\Nc2nc(SCC(C)C)nc(-c3ccc(OC)cc3)c2C#N)cc1, the growth is reported as 9.54% (active).
With CN(C)C(=O)c1cc2cnc(Nc3ccc(-c4csc5c(=S)cc(N6CCOCC6)oc45)cc3)nc2n1C1CCCC1 the growth was 11.7%.
O=C(Nc1ccc2ncsc2c1)c1csc(Nc2ccc3[nH]ncc3c2)n1 showed a growth of 30.3%.
NS(=O)(=O)c1ccc(C(=O)N=Nc2c(O)[nH]c3c(F)cccc23)cc1 gave a growth of 93.2%.
With C/C=C(\C)C(=O)N[C@H]1CC[C@]2(C)C3CC[C@@]4(C)C(CC[C@@H]4C(C)N(C)C)C3CCC2[C@H]1OC(C)=O (stereo partly specified) the growth was -43.3% (active).
For CC(=O)N1N=C(c2ccc(Nc3nc(Nc4ccc(F)cc4)nc(Nc4ccc(Cl)cc4)n3)cc2)CC1c1ccc(N(C)C)cc1 (stereo unspecified), the growth was 35.3%.
For ON=C1CCCCCCCC1, the growth was 105% and 99.8%.
With Cc1ccc(NC(=O)c2sc3nc(C)c(C(=O)c4ccccc4)cc3c2N)cc1 the growth was 76.1%.
For O=C(/C=C/c1ccc([N+](=O)[O-])cc1)c1ccccc1, the growth was 96.2%.
COc1cc(CO)cc2cc3ccccc3nc12 gave a growth of 93.6%.
In the case of O=C(Cc1ccc(F)cc1)c1ccccc1, the growth is reported as 106%.
In the case of COc1cc(-c2[nH]ncc2Nc2ccc(Cl)cc2)cc(OC)c1OC, the growth is reported as -14.8% (active).
Work on CC1(Cc2ccccc2)CC2=C(C(=O)O1)C(c1ccccc1)NC(=O)N2 (stereo unspecified) yielded a growth of 95%.
For C=CCN1C=CC(=O)[C@H](O[Si](C)(C)C(C)(C)C)[C@@H]1/C=C/c1ccccc1, the growth was -72.5% [100 µM] (active).
Cc1ccc(-c2nc3nc(-c4ccc(Cl)cc4)nc(N4CCCNCC4)c3o2)cc1 was tested, and the growth was -92.3% (active).
For CC1=C2[C@@H](CC1)[C@]1(C)O[C@@](C3CC3)(C[C@H]1OC(=O)CO)[C@H]2OC(=O)/C=C/c1ccccc1, the growth was 71.4%.
Work on CCN1CCN(C(=O)[C@]23CC[C@@H](C)[C@H](C)[C@@H]2C2=CC[C@@H]4[C@@]5(C)CCC(=O)C(C)(C)[C@@H]5CC[C@@]4(C)[C@]2(C)CC3)CC1 yielded a growth of 23.8%.

Source: PubChem BioAssay (NCI)
